# Data as given in PubChem BioAssay (NCATS).
# Active and inactive are the calls of the source. Calls follow the shape of the dose curve; as a rule, active = well fitted curve in the direction sought with a large enough effect; inconclusive = small, poorly fitted or top-dose-only effect, or another doubt; inactive = no such curve, though single readings can be large or run the other way.
# Molecular target: Thyrotropin receptor (Homo sapiens) (UniProt P16473)
# Assay: qHTS Assay for Antagonists of the Thyroid Stimulating Hormone Receptor (AID 488980); also: 0% is about no effect
# Settings: TSHR-expressing cells, cAMP antagonist read-out; series mostly up to 57.5 µM; activity, negative = inhibition: at the top concentration
# Description: TSH is an alpha/beta heterodimeric glycoprotein hormone secreted from the anterior pituitary gland which belongs to the glycoprotein hormone family. The actions of TSH are mediated by a seven-transmembrane receptor, which upon TSH binding couples preferentially to the G-alpha (s) protein (Gs), resulting in activation of adenylate cyclase and increase in cyclic adenosine 3', 5' monophosphate (cAMP). The TSH receptor (THSR) is mainly expressed in thyroid follicular cells and regulates their growth and function. This cell based assay was conducted on a TSHR transfected HEK 293 cell line, measuring cAMP stimulation using antibody-based Homogeneous Time Resolved Fluorescence (HTRF).
# Our goal is to identify small molecules that will inhibit (antagonize) the thyroid-stimulating hormone receptor (TSHR), a member of the 7 transmembrane-spanning receptor (7TMR) family of cell surface receptors. TSHR-mediated hyperthyroidism is important in thyroid pathology. The development of small molecule antagonists of TSHR may lead to therapeutic approaches for TSHR-mediated hyperthyroidism caused by constitutively activating mutations or stimulating auto-antibodies associated with Graves' disease. Graves' disease is the leading cause of hyperthyroidism and is caused by autoantibodies that stimulate TSHR (TsAbs) causing thyroid growth and unregulated overproduction of thyroid hormones and existing treatments have liabilities (agranulocytosis). In addition, TSHRs are known to be expressed in multiple extrathyroidal tissues including bone, brain, kidney, testis, fat and cells of the immune system but the role of the TSHR in these tissues is not clear. Therefore, TSHR antagonists/inverse agonists could be used as probes of extrathyroidal TSHR function. Finally, TSHR inverse agonists, which are a subclass of antagonists that inhibit agonist-independent (or basal or constitutive) TSHR signaling, could be used to inhibit TSH-independent signaling in patients with recurrent or metastatic thyroid cancer who are receiving thyroid hormone to suppress TSH.
# An anti cAMP antibody contains a fluorescent cryptate tag (excitation 337 nm; emission 620 nm) and the acceptor is cAMP-d2 (excitation 620 nm; emission 665 nm). When antibody and cAMP-d2 interact and are excited by a 337 nm light, a FRET occurs resulting in emission at 665 nm. The assay is competition between cAMP-d2 and cAMP (from the cell lysate). The homogeneous protocol allows for one step dispense after stimulation that is automation friendly.
# Step, Parameter, Value, Description
# 1, Cells, 3 uL, 2000 TSHR freshly harvested cells/well 1536 TC treated White solid bottom plate (Cells resuspended in 10 mM HEPES buffered HBSS and 70 uM RO 20-1724)
# 2, Compound, 23 nL, Libraries and controls
# 3, Compound, 1 uL, EC80 TSH (4 nM final)
# 5, Reagent, 2 uL, cAMP antibody diluted 1:20 in lysis buffer
# 6, Time, 30 minutes, Room temperature
# 7, Detector, HTRF settings, Viewlux
# Thyrotropin receptor (Homo sapiens), sequence (P16473 whole entry, looked up): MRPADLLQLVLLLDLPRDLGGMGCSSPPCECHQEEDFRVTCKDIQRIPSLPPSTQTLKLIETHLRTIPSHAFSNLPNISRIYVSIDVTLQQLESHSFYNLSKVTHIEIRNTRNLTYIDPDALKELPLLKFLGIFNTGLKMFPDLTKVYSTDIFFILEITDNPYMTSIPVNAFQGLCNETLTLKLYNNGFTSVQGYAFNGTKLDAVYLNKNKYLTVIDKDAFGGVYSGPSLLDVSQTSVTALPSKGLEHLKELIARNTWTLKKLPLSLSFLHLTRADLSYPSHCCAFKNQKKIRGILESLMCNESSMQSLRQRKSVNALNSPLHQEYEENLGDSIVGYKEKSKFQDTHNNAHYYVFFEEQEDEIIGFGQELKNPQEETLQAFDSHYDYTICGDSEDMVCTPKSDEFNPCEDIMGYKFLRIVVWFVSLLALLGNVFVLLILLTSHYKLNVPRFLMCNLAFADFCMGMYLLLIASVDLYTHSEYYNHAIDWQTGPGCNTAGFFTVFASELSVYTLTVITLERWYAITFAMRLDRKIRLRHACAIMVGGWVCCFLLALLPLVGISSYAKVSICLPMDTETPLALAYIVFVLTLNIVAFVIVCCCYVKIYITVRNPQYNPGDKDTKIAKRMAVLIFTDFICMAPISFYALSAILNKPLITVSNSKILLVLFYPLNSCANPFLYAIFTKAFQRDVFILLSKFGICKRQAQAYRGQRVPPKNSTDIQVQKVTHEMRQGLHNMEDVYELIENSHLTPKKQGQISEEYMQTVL
row,SMILES,"activity, negative = inhibition"
1,CC1(C)CCC(NC(=O)[C@@H](N)CCC(=O)O)CC1,-1.13% (inactive)
2,Oc1ccc(O)cc1,-0.235% (inactive)
3,CC(C)COC(=O)OCN1C(=O)CN(CCN2CC(=O)N(COC(=O)OCC(C)C)C(=O)C2)CC1=O,-0.235% (inactive)
4,C[C@]12CC[C@@H]3c4ccc(O)cc4CC[C@H]3[C@@H]1CC[C@@H]2O,-1.2% (inactive)
5,N[C@H](CO)C(=O)O,-0.799% (inactive)
6,CNCCC(Oc1ccccc1C)c1ccccc1 (stereo unspecified),-1.07% (inactive)
7,C1CCc2nnnn2CC1,-0.95% (inactive)
8,COc1cc(-c2ccc(=O)[nH]n2)ccc1OC(F)F,0.266% (inactive)
9,C[C@@H]1C(=O)NC2=Nc3cccc(Cl)c3CN21,-0.87% (inactive)
10,COC(=O)[C@H]1[C@H]2C[C@H]3c4[nH]c5ccccc5c4CCN3C[C@H]2CC[C@@H]1O,0.188% (inactive)
11,CN1C2CCC1CC(OC(=O)c1c[nH]c3ccccc13)C2 (stereo unspecified),-2.14% (inactive)
12,CN=C(NC#N)Nc1ccc(C2=NNC(=O)CC2C)cc1 (stereo unspecified),0.0783% (inactive)
13,O=C1CCC(c2ccc(-n3ccnc3)cc2)=NN1,-1.32% (inactive)
14,CNCCC=C1c2ccccc2CCc2ccccc21,-0.305% (inactive)
15,COc1cc(NS(C)(=O)=O)ccc1Nc1c2ccccc2nc2ccccc12,-0.911% (inactive)
16,CCC(NC(C)C)C(O)c1ccc(O)c(O)c1 (stereo unspecified),-0.656% (inactive)
17,N[C@@H](Cc1cnc[nH]1)C(=O)O,-1.44% (inactive)
18,C[N+]1(CCCCC[N+]2(C)CCCC2)CCCC1,-0.925% (inactive)
19,O=C(O)c1cc2cc(Cc3cccnc3)ccc2o1,0.0783% (inactive)
20,CCCn1c(=O)[nH]c(=O)c2[nH]cnc21,-1.02% (inactive)
21,Nc1cc(Cl)c(NC2=NCCN2)c(Cl)c1,-0.928% (inactive)
